# PubChem BioAssay (NCI)
# Compounds without any hit were thinned out: in the full panel of roughly 83,000, 20% have a hit.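 Note: values are percent growth. 100 is the growth of untreated cells, values between 100 and 0 indicate rising inhibition; between -100 and 0 indicates cell death.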 Values without a mark were called inactive. Activity calls are given as the source filed them. How the source made its calls: active means growth percent below 10; inactive means the rest.
# Test system: KM12 colon
# Experiment: NCI-60 one-dose screen, 48 h (100 = growth as untreated, 0 = no growth, -100 = all killed)
# Conditions: 10 µM unless noted
row,SMILES,growth
1,COC(=O)c1cc(-c2cccs2)c(C#N)c(N)c1C#N,108%
2,Cc1cc(Nc2nc(C(=O)Nc3ccccc3)nc3ccccc23)n[nH]1,28%
3,CNC(C)=O,106%
4,CN(C)c1ccc(-c2ccc(-c3ccc(C(=N)N)cn3)o2)cc1,-97% (active)
5,CCN1C(=O)N(CC)C2C1NN=c1s/c(=C\c3cccc(F)c3)c(=O)n12 (stereo not drawn),11.2%
6,O=C(CC(O)c1ccncc1)c1ccccc1 (stereo not drawn),38.2%
7,CCN1C(=S)N(CC)C2Nn3c(s/c(=C4\C(=O)N(C)c5ccccc54)c3=O)=NC21 (stereo not drawn),27.4%
8,O=C(Nc1ccc(Cl)cc1)c1cc(-c2ccc(F)cc2)c2sc(=O)[nH]c2n1,6.83% (active)
9,C#CCN1C(=O)/C(=c2\sc3n(c2=O)NC2C(N=3)N(CC)C(=O)N2CC)c2ccccc21 (stereo not drawn),46.8%
10,C=C1C(=O)O[C@H]2[C@H]1CC/C(COC(=O)NCc1cc(OC)cc(OC)c1)=C\CC[C@@]1(C)O[C@@H]21,45.1%
11,COc1ccc(C2CC(=O)Nc3c2c(C)nn3-c2nc3ccccc3[nH]2)cc1OC (stereo not drawn),82.6%
12,COc1ccc(NC(=O)CSc2nc3ccccc3c(=O)n2Cc2cc(OC)c(OC)c(OC)c2)cc1,97.7%
13,COc1cccc(NC(=O)Cn2cc3c(=O)oc4ccccc4c3n2)c1,100%
14,CCCCCC(=O)OCc1ccccc1,98.1%
15,CCCCCCCCCN1C(=O)/C(=c2\sc3n(c2=O)C2C(NN=3)N(CC)C(=O)N2CC)c2ccccc21 (stereo not drawn),9.43% (active)
16,Nc1c(C(=O)Nc2cccc([N+](=O)[O-])c2)sc2nc3c(cc12)C(O)CCC3 (stereo not drawn),33.4%
17,COc1ccc(/C=c2\sc3n(c2=O)C2C(NN=3)N(C)C(=O)N2C)cc1 (stereo not drawn),22.8%
18,CC(Br)C(O)c1cc2c(cc1Br)OCO2 (stereo not drawn),108%
19,CC/C=C\C/C=C\C[C@H]1C/C=C2/C(=O)C=C[C@H]2C/C=C\CCC(=O)O1,-34.5% (active)

row,SMILES,growth
1,CCN(C(=O)c1cc2ccccc2[nH]1)[C@H]1CCC[C@@H](NCc2ccc(OC)cc2)C1,90.4%
2,COc1ccc(NC(=O)/N=c2\oc3c(OC)cccc3cc2-c2cc3ccccc3[nH]2)cc1,63.1%
3,COc1ccc(/C=N/NC(=O)Cn2c(Cc3cccc4ccccc34)nc3ccccc32)cc1,98%
4,COc1cccc2cc(-c3cc4ccccc4[nH]3)/c(=N/C(=S)Nc3ccccc3)oc12,88.3%
5,CCCCCCCCCCCCOB(OCCCCCCCCCCCC)OCCCCCCCCCCCC,102%
6,COc1ccc(/C=C/C(=O)OCC(=O)NNC(=O)c2ccccc2)cc1OC,115%
7,COc1ccc(NC(=S)/N=c2\oc3c(OC)cccc3cc2-c2cc3ccccc3[nH]2)cc1,73.2%
8,Cc1oc2nc[nH]c(=O)c2c1C(=O)/C=C/c1ccc(Cl)cc1,13.6%
9,COc1ccc(Cl)cc1NC(N)=S,105%
10,c1ccn2nnnc2c1,99.5%
11,O=C(/C=C/CN1CCCCC1)Nc1cc2c(Nc3ccc(F)c(Cl)c3F)ncnc2cc1OCCOC(F)F,36.5%
12,CCN1C(=O)N(CC)C2Nn3c(s/c(=C4\C(=O)N(C5CCCC5)c5ccccc54)c3=O)=NC21 (stereo not drawn),23.8%
13,C=CCN=C1NC(=O)/C(=C/c2cc(C(C)(C)C)c(O)c(C(C)(C)C)c2)S1,61.4%
14,Nc1c(C(=O)Nc2ccccc2)sc2nc3c(cc12)CCCCC3,12.2%
15,O=C1N=C(c2c(-c3[nH]c(=O)c4ccc(Br)cc4c3O)c(O)c3ccccc3c2O)C(=O)c2cc(Br)ccc21,-53.2% (active)
16,CCCCCCCC/C=C\CCCCCCCCOc1ccccc1CCOP(=O)(O)OCC[N+](C)(C)C,21.8%
17,CC(C)C[C@H](NC(=O)[C@@H](Cc1ccccc1)n1ccc(Nc2ccccc2)cc1=O)B(O)O,-55.1% (active)
18,COc1ccc(/C=C2\Oc3cc(OCCN4CCCC4)ccc3C2=O)c(OC)c1,74.3%
19,Oc1ccc(N=Cc2ccccc2)cc1,91.3%
